PubChem BioAssay AID2782 (National Center for Advancing Translational Sciences (NCATS), 2010)
Records with an inconclusive call do not appear. Values without a mark were called inactive. Calls of active or inactive are those of the source. The call rests on the fitted dose curve; in most records, active means well fitted inhibition curve with a large enough effect in the polarisation, with a control signal flat (not every such curve was filed as active); inconclusive means small, poorly fitted or top-dose-only effect, or effect the other way, or a change in a side signal; inactive means no such curve, though single readings can be large or run the other way; the % refers to the polarisation.
On the % scale 0 is the no-effect control and ±100 the full control effect; potency means the concentration at half of the fitted maximal effect.

Assay: Confirmation of Inhibitors Targeting the Menin-MLL Interaction in MLL Related Leukemias: Competition With Texas Red Labeled MLL-derived Mutant Peptide
Conditions: fluorescence polarization, Texas Red MLL peptide displacement; series mostly up to 94.6 µM; FP change, negative = inhibition: at the top concentration
Method in brief: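 Hits from the primary screen were retested: compounds were incubated 1 hr at ambient with 200 nM menin, 50 nM Texas Red mutant peptide and 25 nM fluorescein wild-type peptide (Tris pH 7.5, BSA-supplemented buffer), then fluorescence polarization was read.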
With Cn1c(=O)n(C)c2cc3[nH]cnc3cc21 the “FP change, negative = inhibition” value was 10.9%.
In the case of O=C(CC(=O)c1ccccc1)Nc1cc(C(F)(F)F)ccc1Cl, the “FP change, negative = inhibition” value is reported as 49.2%.
In the case of Cc1cnc(NC(=O)C2C(=O)c3ccccc3S(=O)(=O)N2C)s1 (stereo unspecified), the “FP change, negative = inhibition” value is reported as 8.84% [at 288 µM].
For Cc1cc2c(c(=O)n1Cc1ccccc1)C1O[C@](c3ccsc3)(Cc3cc(C#N)ccc31)O2, the “FP change, negative = inhibition” value was -15.7% [at 23.7 µM].
In the case of O=C(Cn1nc(-c2ccccc2)ccc1=O)N1CCCCC1, the “FP change, negative = inhibition” value is reported as -9.46% [at 288 µM].
For COC(=O)c1cc(CNC(=O)CCCSc2ccccc2)ccc1OC, the “FP change, negative = inhibition” value was 19.6%.
With COCCNC(=O)C(OC(=O)c1nsc(Cl)c1Cl)C(C)C (stereo unspecified) the “FP change, negative = inhibition” value was 11.4%.
For COc1ccc(CC(=O)Nc2ccc(-c3nnc(-c4ccccc4)o3)cc2)cc1, the “FP change, negative = inhibition” value was 36.9%.
With O=S(=O)(Nc1cccc(-c2cn3cccnc3n2)c1)c1ccccc1 the “FP change, negative = inhibition” value was -23.2% [at 288 µM].
For O=C(CN1C(=O)/C(=C/c2cccc(Br)c2)SC1=S)NC1=NCCS1, the Potency was 17.8 µM (active).
For O=C(NC1CCN(c2ncccn2)CC1)c1c(F)cccc1F, the “FP change, negative = inhibition” value was -9.09% [at 288 µM].
For Cc1ccccc1-c1n[nH]c(=S)n1C, the “FP change, negative = inhibition” value was -6.97%.
With CCc1cc2c(N3CCN(C(=O)c4ccco4)CC3)ncnc2s1 the Potency was 35.5 µM (active).
For O=C(NNCS(=O)(=O)O)c1ccncc1, the “FP change, negative = inhibition” value was 3.6%.
For Cc1cc(N2CCOCC2)nc2ccc(Cl)cc12, the “FP change, negative = inhibition” value was 1.95%.
With CCC(=O)Nc1ccc(-c2cc(-c3ccccc3)nc(-c3ccc(NC(=O)CC)cc3)n2)cc1 the Potency was 39.8 µM (active).
